# Reference: the supplement of paper PMC6555819
# Key:
# Experiment in all cases: PBM binding z-score (relative to random genomic background probes); higher = stronger binding; sequences stand for … in GC…GCGATTGACAGCGTAGAATGAAGG
# [1] = system: FXR:RXRa (NR concentration 270 nM, RXRa partner concentration 90 nM)
# How it was run: (§1)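 Binding z-scores take random background probes as their reference. They come from custom Agilent 4×180K protein-binding microarrays incubated 1 h with ligand-free nuclear receptor dimers, with antibodies against each partner (one per run) detecting binding. Scanned fluorescence was regression-normalized.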
# [2] = system: LXRa:RXRa (NR concentration 270 nM, RXRa partner concentration 90 nM)
# How it was run: as §1
# [3] = system: LXRa homodimer (NR concentration 270 nM)
# How it was run: as §1
# [4] = system: LXRb:RXRa (NR concentration 270 nM, RXRa partner concentration 90 nM)
# How it was run: as §1
# [5] = system: LXRb homodimer (NR concentration 270 nM)
# How it was run: as §1
# [6] = system: PPARa:RXRa (NR concentration 270 nM, RXRa partner concentration 90 nM)
# How it was run: as §1
# [7] = system: PPARg:RXRa (NR concentration 180 nM, RXRa partner concentration 90 nM)
# How it was run: as §1
# [8] = system: PPARg:RXRa 270nM:90nM, anti-RXR (NR concentration 270 nM, RXRa partner concentration 90 nM)
# How it was run: as §1
# [9] = system: PPARg:RXRa 30nM:10nM, anti-RXR (NR concentration 30 nM, RXRa partner concentration 10 nM)
# How it was run: as §1
# [10] = system: PPARg:RXRa 90nM:30nM, anti-RXR (NR concentration 90 nM, RXRa partner concentration 30 nM)
# How it was run: as §1
Sequence,PBM binding z-score [1],PBM binding z-score [2],PBM binding z-score [3],PBM binding z-score [4],PBM binding z-score [5],PBM binding z-score [6],PBM binding z-score [7],PBM binding z-score [8],PBM binding z-score [9],PBM binding z-score [10]
ACTATTAGTTGAGACGGGGGCAACCGATAGGTTG,1.28,1.35,0.528,3.71,7.57,2.52,1.16,2.35,1.24,1.87
TAGCCTAGGTCATGGCCCAGTATACCACGCGAAC,4.7,3.85,0.774,2.64,-0.293,4.33,4.27,3.99,1.14,2.95
CCTCGGAGGACAGAACGTCAGAGCTGTCCGCTTT,-0.455,-0.498,-0.707,-1.16,-1.1,-1.32,-0.391,-1.32,-1.28,-1.56
GCTATTAGTGGAAAGGGCAACCGAATGATTCTCG,0.118,0.287,-0.215,0.268,-0.406,1.68,1.88,3.6,1.97,3.34
ACTAGTTGGACAGCTGAGGTCACACACAATTCGG,3.1,2.78,1.59,3.3,0.683,3.53,1.65,1.76,0.342,1.41
GCGGCTGGGGCATCAGCAGGTTACCATAACTTAA,-0.5,-0.215,-0.622,0.239,-0.602,0.602,-0.0151,-0.415,-0.593,-0.53
ACTATTTGGTCAGCTGAGGTCACACACAATTCGG,3.54,3.48,2.98,3.81,1.88,3.9,1.86,2.4,0.852,1.66
TCTAGTTGGTCACGGTGGTCACACACGACGGGTA,-0.0806,0.249,-0.00168,0.395,0.0154,1,1.15,2.15,3.17,2.47
AGAACGAGGGCACGCTGAGTTGCTAGCAGAGTAG,0.473,0.348,-0.756,-0.279,-1.02,2.05,1.85,1.6,0.179,0.707
CGTCAAAGTTCAACTAAGGAAACGTAAAGCACGC,7.38,6.47,3.78,4.2,2.11,5.18,5.11,5.68,2.56,4.69
CAAACTAGGTCGAAGGTCAAAGTCGAGCCAACCA,5.22,4.73,2.22,4.63,0.602,6.98,12.4,10.2,10.9,12.7
TAGCCTAGGTCAGATCGGGCCAGGATACGCTATA,1.61,1.02,-0.706,0.308,-0.62,1.68,0.718,0.623,-0.241,-0.042
TCTTGTAGATCAAGGAGGTTAAGAAAGCCTGAGT,0.502,0.513,-0.308,0.459,-0.443,1.27,-0.429,1.44,2.7,1.77
CGAACTAGATCATTGACAGGACAGTGAATAGTAA,-0.0761,-0.268,0.18,-0.274,-0.0892,0.0131,0.572,-0.333,0.0975,0.113
CGTCAAAATTCAACTAAGGTAACGTAAAGCACGC,0.963,0.314,0.303,0.543,0.0502,0.568,0.569,0.127,-0.0256,0.246
TCTTGTAGATCAAAGGGTAAGAAAGCCGAAGCCT,0.566,0.4,-0.283,0.288,-0.418,2.51,4.4,5.99,5.35,6.1
ATATATAGGTTATCGGGTCATTCAGTTTGCGCAT,3.94,3.78,2.66,3.46,2.07,5.17,7.65,6.52,4.09,6.01
CCTAGCAGGCTAGGGTCACTCAAGCATTTCGCTT,2.86,2.4,-0.638,2.55,-0.881,3.67,0.643,1.87,-0.254,0.841
TCTATTCGTTGATTAGGGCAACCGAAACAGCGGA,0.77,0.642,-0.323,0.409,0.94,0.827,0.127,1.93,3.6,2.72
AGTCAATGTTCACTAGGTAACGTAAGATTCAGCT,-0.318,-0.205,-0.143,-0.121,-0.147,0.363,0.656,0.368,0.15,0.302
ACTGGTTGGTCAGCTGAGGTCACACACAATTCGG,3.86,3.31,2.58,3.6,0.876,3.6,1.53,2.1,0.448,1.43
TCTCGGAGGAAACGAAGGTCAGAGCTTTCCAGAG,0.418,0.556,-0.0873,1.02,-1.15,1.72,-0.151,1.19,1.74,1.39
CCTCGGAGGACAACAGGAGGTCAGAACTGCCAGA,0.84,1.86,1.93,1.49,-0.518,1.78,0.525,-0.182,-0.754,-0.55
CATACAGGGTCAGCTAGGCCAGAGTTGGGACGGC,4.25,2.86,-0.145,2.06,0.341,4.17,3.24,2.97,0.45,1.6
CCTACGGGGCCAAAAAGGTCATTGATGCCGATAA,3.94,4.35,2.76,4.36,0.0213,4.67,1.63,2.97,0.7,1.77

Sequence,PBM binding z-score [1],PBM binding z-score [2],PBM binding z-score [3],PBM binding z-score [4],PBM binding z-score [5],PBM binding z-score [6],PBM binding z-score [7],PBM binding z-score [8],PBM binding z-score [9],PBM binding z-score [10]
CCGACTGGGGCATAAGGTCACCATAAGCCAGCCC,3.25,3.18,0.732,2.78,-0.819,4.02,4.56,4.89,2.53,4.9
CCTTACGGGTCACGAGTTTATAGCACGACGAGCG,6.13,3.82,0.393,3.41,0.252,5.25,5.99,5.87,2.81,4.64
TCTTGTAGATCAACAGGAAGTTAAGAAAGATCGA,0.112,0.0523,-0.395,-0.15,-0.422,0.364,0.0673,1.13,2.73,1.58
CGACCGAGGGCATGAGTTGATAGCAAATGCCGAT,0.304,0.28,-0.485,0.286,-0.854,0.989,0.738,-0.153,-0.657,-0.438
GCATATAGGTAATACAAGGTGACAGTCCGATTGT,0.924,1.5,0.00702,0.333,-0.21,1.16,1.5,1.19,0.699,0.902
GCTATTACTTGAAAGGGCAACCGAATGATTCTCG,0.128,0.738,0.277,0.831,0.248,1,0.583,0.184,0.177,0.0562
ATCTCTAGGTAAGACTCAATTCAGTGAAGAACGC,0.446,0.482,0.559,0.00858,0.847,0.0535,0.199,0.208,0.402,0.378
CGAACCAGGTCATCCAGGACAGTGAATACATTGA,5.37,3.75,1,3.05,0.375,4.67,4.89,4.6,1.51,3.59
TCATATAGGTAAATGATAGGTGAAAGTCCGATCT,1.32,1.17,0.558,1.22,0.404,1.74,1.51,2.71,3.76,3.23
GCGACTGGGGCAAAACAGGTTACCATAAGGTTGG,0.267,0.15,-0.287,0.476,-0.432,1.12,1.22,0.615,-0.338,-0.0458
CCTACTGGGCCGCGAAAGGTCATTGATTCAGTGA,3.37,4.49,3.63,3.85,0.0149,4.35,1.94,3.69,0.701,2.76
GCGACTGGCGCAAAGCAGGTTACCATAAGGTTGG,-0.457,-0.431,-0.662,-0.683,-1.4,-0.182,0.258,-0.247,-0.734,-0.475
CAAACTAGGTCATCCAGGACAGTGAATACATTGA,4.46,3.23,1.22,2.51,0.932,5.12,8.08,6.82,4.42,6.36
CCTCGGAGGACAAAAGGAGGTCAGAGCTGCCAGA,1.18,2.12,1.26,1.34,-0.602,2.71,0.706,1.21,-0.33,0.651
TCTATTAGTTGATCAGGGCAACCGAAACAGCGGA,0.646,0.456,0.302,0.505,0.641,0.282,0.218,2.02,3.78,2.67
GATACAGGGTCAGGTAGAGGCCAGAGTATGGAAA,4.61,2.74,-0.128,2.58,-0.154,4.6,3.75,3.23,0.959,2.07
ATCTCTAGGTAGAGTTCAGTGAAAGATCGATAGA,0.805,1.62,1.28,1.2,0.516,1.78,1.1,2.33,0.898,1.93
CCTCGGAGGACAACAGGCGGTCAGAGCTGCCAGA,-0.211,-0.0211,0.394,-0.76,-1.15,-0.468,-0.327,-0.898,-0.775,-1.03
GCTAGCATGCCATTTGGGTCACTCAATGACGGGC,0.122,-0.0732,-0.46,0.0644,-0.628,1.05,0.819,0.752,-0.349,0.397
CGAACGATGGCATGAGTTGATAGCAAATGCCGAT,-0.377,-0.686,-0.408,-0.556,-0.839,-0.496,0.77,0.203,0.0969,-0.044
GCTGCTAGGTCAGGTTGGTCAGCGAACGGGTACG,1.22,0.707,-0.269,0.492,-0.499,1.3,0.347,0.793,-0.213,0.414
CGAACGAGGGCATGAGGTGATAGCAAATGCCGAT,0.82,0.474,-0.458,0.317,-0.998,2.05,2.27,2.23,0.483,1.49
TCATATAGGTAACACAGGTGAAAGTCGGCATCTA,1.43,1.43,0.437,1.22,0.437,2.4,2.36,3.3,4.15,3.83
TCTCTGAGGACACGAAAGGTCAGAGCTCGACATC,3.12,3.53,3.1,2.98,0.245,3.53,1.56,2.9,2.68,2.75
